The full list was thinned out, with the strongest signals kept by preference.
Key:
Experiment in all cases: glycan array binding signal (z-score within array); higher = stronger binding
Settings in all cases: glycan notation: IUPAC condensed, linker removed
[1] = target: Fuc(a1-2)Gal(b1-3)GalNAc(b1-3)Gal
How it was run: (§1)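 From the Consortium for Functional Glycomics database, 3228 arrays were curated, keeping only those whose protein sequence was available. Binding is given as a within-array Z-score averaged across arrays sharing a protein sequence and across linkers. Negative Z-scores can be read as non-binding.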

[2] = target: Fuc(a1-2)Gal(b1-3)GlcNAc(b1-2)Man(a1-3)[Fuc(a1-2)Gal(b1-3)GlcNAc(b1-2)Man(a1-6)]Man(b1-4)GlcNAc(b1-4)GlcNAc
How it was run: as §1

[3] = target: Fuc(a1-2)Gal(b1-4)GlcNAc(b1-3)[Fuc(a1-2)Gal(b1-4)GlcNAc(b1-6)]GalNAc
How it was run: as §1

[4] = target: Fuc(a1-2)Gal3S(b1-4)GlcNAc
How it was run: as §1

[5] = target: Fuc(a1-2)[Gal(a1-3)]Gal(b1-4)Glc
How it was run: as §1

[6] = target: Fuc(a1-2)[Gal(a1-3)]Gal(b1-4)GlcNAc(b1-2)Man(a1-3)[Fuc(a1-2)[Gal(a1-3)]Gal(b1-4)GlcNAc(b1-2)Man(a1-6)]Man(b1-4)GlcNAc(b1-4)GlcNAc
How it was run: as §1

[7] = target: Fuc(a1-3)[Gal(b1-4)]GlcNAc(b1-4)Gal(b1-4)[Fuc(a1-3)]GlcNAc(b1-4)Gal(b1-4)[Fuc(a1-3)]GlcNAc
How it was run: as §1

[8] = target: Fuc(a1-3)[Gal3S(b1-4)]GlcNAc6S
How it was run: as §1

[9] = target: Fuc(a1-3)[GalNAc(b1-4)]GlcNAc
How it was run: as §1

[10] = target: Gal(a1-3)Fuc(a1-2)Gal(b1-4)GlcNAc(b1-3)[Gal(a1-3)Fuc(a1-2)Gal(b1-4)GlcNAc(b1-6)]GalNAc
How it was run: as §1

[11] = target: Gal(a1-3)[Gal(a1-4)]Gal(b1-4)GlcNAc
How it was run: as §1

[12] = target: Gal(b1-3)GalNAc(a1-3)[Fuc(a1-2)]Gal(b1-4)Glc
How it was run: as §1

[13] = target: Gal(b1-3)[Fuc(a1-4)]GlcNAc(b1-3)Gal(b1-3)[Fuc(a1-4)]GlcNAc
How it was run: as §1

[14] = target: Gal(b1-4)GalNAc(b1-3)[Fuc(a1-2)]Gal(b1-4)GlcNAc
How it was run: as §1

[15] = target: Gal(b1-4)GlcNAc(b1-2)Man(a1-3)[Gal(b1-4)GlcNAc(b1-2)Man(a1-6)]Man(b1-4)GlcNAc(b1-4)GlcNAc
How it was run: as §1

[16] = target: Gal(b1-4)GlcNAc(b1-2)Man(a1-3)[Gal(b1-4)GlcNAc(b1-2)Man(a1-6)][GlcNAc(b1-4)]Man(b1-4)GlcNAc(b1-4)[Fuc(a1-6)]GlcNAc
How it was run: as §1

[17] = target: Gal(b1-4)GlcNAc(b1-2)[Gal(b1-4)GlcNAc(b1-6)]Man(a1-6)[GlcNAc(b1-4)][Gal(b1-4)GlcNAc(b1-2)[Gal(b1-4)GlcNAc(b1-4)]Man(a1-3)]Man(b1-4)GlcNAc(b1-4)[Fuc(a1-6)]GlcNAc
How it was run: as §1

[18] = target: Gal(b1-4)GlcNAc(b1-3)Gal(b1-3)GlcNAc
How it was run: as §1

[19] = target: Gal(b1-4)GlcNAc(b1-3)Gal(b1-4)Glc
How it was run: as §1

[20] = target: Gal3S(b1-4)Glc
How it was run: as §1

[21] = target: Gal3S(b1-4)[Fuc(a1-3)]Glc6S
How it was run: as §1

[22] = target: Gal4S6S(b1-4)GlcNAc
How it was run: as §1

[23] = target: Gal6S(b1-4)Glc6S
How it was run: as §1

[24] = target: GalNAc(b1-3)GlcNAc
How it was run: as §1

[25] = target: GalNAc(b1-4)GlcNAc
How it was run: as §1

[26] = target: GalNAc(b1-4)GlcNAc(b1-3)GalNAc(b1-4)GlcNAc
How it was run: as §1

[27] = target: GalNAc6S(b1-4)GlcNAc
How it was run: as §1

[28] = target: Glc(a1-4)Glc(a1-4)Glc(a1-4)Glc
How it was run: as §1

[29] = target: GlcNAc(a1-4)Gal(b1-4)GlcNAc
How it was run: as §1

[30] = target: GlcNAc(a1-4)Gal(b1-4)GlcNAc(b1-3)Gal(b1-4)GlcNAc
How it was run: as §1

[31] = target: GlcNAc(b1-2)Man(a1-3)[GlcNAc(b1-2)Man(a1-6)]Man(b1-4)GlcNAc(b1-4)GlcNAc
How it was run: as §1

[32] = target: GlcNAc(b1-3)Gal(b1-4)GlcNAc(b1-3)Gal(b1-4)GlcNAc(b1-3)Gal(b1-4)GlcNAc(b1-3)Gal(b1-4)GlcNAc(b1-2)Man(a1-3)[GlcNAc(b1-3)Gal(b1-4)GlcNAc(b1-3)Gal(b1-4)GlcNAc(b1-3)Gal(b1-4)GlcNAc(b1-3)Gal(b1-4)GlcNAc(b1-2)Man(a1-6)]Man(b1-4)GlcNAc(b1-4)[Fuc(a1-6)]GlcNAc
How it was run: as §1

[33] = target: GlcNAc(b1-3)Gal(b1-4)GlcNAc(b1-3)[GlcNAc(b1-3)Gal(b1-4)GlcNAc(b1-3)]GalNAc
How it was run: as §1

[34] = target: GlcNAc(b1-3)[GlcNAc(b1-6)]GalNAc
How it was run: as §1

[35] = target: Neu5Ac(a2-3)Gal(b1-3)[Fuc(a1-4)]GlcNAc(b1-3)Gal(b1-3)[Fuc(a1-4)]GlcNAc
How it was run: as §1

[36] = target: Neu5Ac(a2-3)Gal(b1-3)[Neu5Ac(a2-6)]GlcNAc(b1-3)[Fuc(a1-3)[Gal(b1-4)]GlcNAc(b1-6)]Gal(b1-4)Glc
How it was run: as §1

[37] = target: Neu5Ac(a2-3)Gal(b1-4)Glc
How it was run: as §1

[38] = target: Neu5Ac(a2-3)Gal(b1-4)[Fuc(a1-3)]GlcNAc(b1-2)Man
How it was run: as §1

[39] = target: Neu5Ac(a2-3)Gal(b1-4)[Fuc(a1-3)]GlcNAc(b1-6)[Neu5Ac(a2-3)Gal(b1-3)]GalNAc
How it was run: as §1

[40] = target: Neu5Ac(a2-6)Gal(b1-4)GlcNAc(b1-2)Man(a1-3)[Gal(b1-4)GlcNAc(b1-2)Man(a1-6)]Man(b1-4)GlcNAc(b1-4)GlcNAc
How it was run: as §1

[41] = target: Neu5Ac(a2-6)GalNAc(b1-4)GlcNAc6S
How it was run: as §1

[42] = target: Neu5Ac9Ac(a2-6)Gal(b1-4)GlcNAc
How it was run: as §1

[43] = target: Neu5Gc(a2-6)Gal(b1-4)GlcNAc
How it was run: as §1

B1: Blon2355mut (Bifidobacterium longum) (protein)
chain: MVQEPTLEWHVIPEPTNVEPLVGTCSLPLSGTVVEQRGADDAEAVFARQLVDDIKRVCGGRWQVASGEVQREVTLRTSPSLDDWSYVLEVSPDGVVITGSGFEGVRDGVQTLRQIIRQIGLTIPCMVIRDRPAFSTRGYYLDVTRGRVPSMAWLKSWVDRLCFYKYNQFQLYIEHTFQFNGLSEVWRGADPLTSSDILELDSYCAARGIELVPSVSTFGHHYTALRTRQLRDLGEFPEDADRPFSLIERMTHHTLNITDERSYEFSTSLIDELMPLFRSRKFNICANETFDLGKGRSKQESAKRGVGAMYADFVERLCRHVDDRGHDVMVWADVALEHPEIIDTLPKNITWLNWQYEPNVDDGTTAALADAGATQMVCPAVWCWNALIPRIDDAWNNITRMARHGRAHDVSGMLVTDWGDFGHVNDPRMSVPGMIFGAQQSWNPDAELSEVDMLSRISTIEYGDHTGSVVGALRGASAKGGFSWSDLVTYLELDDGRGGCNTEIVRVMGCLEAYRNDLPQSGQARLADARVSMLRTLRDSILAGRELNGKLDDAAKDITQLLRVAGDPSSAAVWSLAIDGQRLLNRVGLALLAAHGVVRQDEAGIDAAKLADELECWTEQYSRLWHEVSRQSELARIQHVVWRAADVLRSI
glycan array binding signal (z-score) [1]: 4.04 | glycan array binding signal (z-score) [2]: 2.69 | glycan array binding signal (z-score) [3]: -0.88 | glycan array binding signal (z-score) [4]: -0.915 | glycan array binding signal (z-score) [5]: -0.428 | glycan array binding signal (z-score) [6]: -0.395 | glycan array binding signal (z-score) [7]: -0.166 | glycan array binding signal (z-score) [8]: 0.088 | glycan array binding signal (z-score) [9]: 3.72 | glycan array binding signal (z-score) [10]: -1.04 | glycan array binding signal (z-score) [11]: 3.31 | glycan array binding signal (z-score) [12]: -1.53 | glycan array binding signal (z-score) [13]: -1.02 | glycan array binding signal (z-score) [14]: 0.202 | glycan array binding signal (z-score) [15]: -0.374 | glycan array binding signal (z-score) [16]: -0.951 | glycan array binding signal (z-score) [17]: -0.768 | glycan array binding signal (z-score) [18]: -1.26 | glycan array binding signal (z-score) [19]: 1.06 | glycan array binding signal (z-score) [20]: 2.74 | glycan array binding signal (z-score) [21]: 3.52 | glycan array binding signal (z-score) [22]: 0.175 | glycan array binding signal (z-score) [23]: 1.48 | glycan array binding signal (z-score) [24]: 0.179 | glycan array binding signal (z-score) [25]: 3.04 | glycan array binding signal (z-score) [26]: 0.796 | glycan array binding signal (z-score) [27]: -0.569 | glycan array binding signal (z-score) [28]: 2.06 | glycan array binding signal (z-score) [29]: -0.637 | glycan array binding signal (z-score) [30]: -0.378 | glycan array binding signal (z-score) [31]: -0.111 | glycan array binding signal (z-score) [32]: 1.1 | glycan array binding signal (z-score) [33]: 3.84 | glycan array binding signal (z-score) [34]: -0.847 | glycan array binding signal (z-score) [35]: -0.494 | glycan array binding signal (z-score) [36]: 4.03 | glycan array binding signal (z-score) [37]: 3.29 | glycan array binding signal (z-score) [38]: 1.4 | glycan array binding signal (z-score) [39]: 1.6 | glycan array binding signal (z-score) [40]: -0.73 | glycan array binding signal (z-score) [41]: -0.126 | glycan array binding signal (z-score) [42]: 3.4

B2: PpFlo1 (Pichia pastoris) (protein)
chain: MGSSHHHHHHSSGLVPRGSHMQESGDGDISDSAYACDIDATRYDGFNATIYEFQPGDGRLTRDPVFMSTGYLNRTQLHSITGVTDPGFSIYTPGVPTTTLYGIPNVNWENLLLELKGYFRAEVSGDYGLSLRNIDDSAILFFGKETAFQCCNENSISNEASTDYSLFTIFRQEGDETTNLDSFTYTQYLEAGKYYPVRTFFVNIERHAVFNFTMTLPDGTELTDFHNYIYQFGALDEEQCQA
glycan array binding signal (z-score) [42]: -0.44 | glycan array binding signal (z-score) [43]: 0
